Source: PubChem BioAssay (several laboratories)
A selection: hits, their analogues and other compounds. The true share with any hit is near 4.8%.
Calb FLC = affects C. albicans growth with fluconazole | C. albicans CaCi-2 (fluconazole-resistant clinical isolate) + fluconazole, Alamar Blue growth, 48 h | growth inhibition, % (no concentration beside the values) | 0.57% of 300,000 active | AID 1979;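 active = growth inhibition above about 58% in most replicates, limit read from the data, passing the limit was not always enough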;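 note: all wells also contain fluconazole at 8 µg/ml as a sub-toxic cotreatment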
MPTP block = permeability transition pore inhibition. isolated mouse mitochondria, Ca2+ swelling absorbance, 30 min. inhibition, % at 10 µM. 1.4% of 360,000 active. AID 602449;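 active = inhibition of 50% or more, scaled per plate between neutral and stimulator controls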
Mdm2 MdmX PPI = inhibitors of human Mdm2/MdmX interaction | O15151+Q00987 | SaOS-2 split-luciferase Mdm2/MdmX complementation, luminescence | inhibition, % at 8 µM | 3% of 330,000 active | AID 485346;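 active = inhibition of at least 50% at 8 µM in the primary screen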
Target sequence (O15151 whole entry, looked up): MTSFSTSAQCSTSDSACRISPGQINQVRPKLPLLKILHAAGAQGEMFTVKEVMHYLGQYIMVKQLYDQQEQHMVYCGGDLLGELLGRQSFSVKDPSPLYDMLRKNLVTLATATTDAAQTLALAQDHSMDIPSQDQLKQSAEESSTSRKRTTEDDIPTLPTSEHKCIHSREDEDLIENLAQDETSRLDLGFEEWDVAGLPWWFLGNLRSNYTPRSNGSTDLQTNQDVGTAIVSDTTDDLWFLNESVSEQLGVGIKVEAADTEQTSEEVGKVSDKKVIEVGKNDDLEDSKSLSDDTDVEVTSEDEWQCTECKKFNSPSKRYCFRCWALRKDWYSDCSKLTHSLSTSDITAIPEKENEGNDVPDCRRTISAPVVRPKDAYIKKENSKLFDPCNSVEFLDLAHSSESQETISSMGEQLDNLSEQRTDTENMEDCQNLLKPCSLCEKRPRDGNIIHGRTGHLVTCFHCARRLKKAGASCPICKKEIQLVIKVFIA
Target sequence (Q00987 whole entry, looked up): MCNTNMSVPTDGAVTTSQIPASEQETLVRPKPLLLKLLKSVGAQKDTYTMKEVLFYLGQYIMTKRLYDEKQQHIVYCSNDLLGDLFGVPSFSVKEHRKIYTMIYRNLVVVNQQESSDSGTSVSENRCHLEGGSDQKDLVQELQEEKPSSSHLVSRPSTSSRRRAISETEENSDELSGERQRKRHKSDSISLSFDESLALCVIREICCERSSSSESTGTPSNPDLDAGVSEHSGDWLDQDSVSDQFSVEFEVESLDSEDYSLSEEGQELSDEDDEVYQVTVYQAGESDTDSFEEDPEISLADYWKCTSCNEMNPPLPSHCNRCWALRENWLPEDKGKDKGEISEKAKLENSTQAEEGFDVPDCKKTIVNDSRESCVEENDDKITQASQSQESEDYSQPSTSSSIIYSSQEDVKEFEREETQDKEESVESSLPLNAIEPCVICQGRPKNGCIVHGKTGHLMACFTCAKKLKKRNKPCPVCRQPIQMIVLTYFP
CSC inhib = blocks cancer stem cells; inhibition, % at 7.5 µM; cancer stem cell-like cells viability, luminescence; AID 2717; 1.1% of 300,000 active; in the data active = inhibition above about 75%; tested in HMLE shEcad cells
Beta cell apopt = beta cell apoptosis inhibition; protection from apoptosis, % (test concentration not listed); AID 435005; INS-1E cytokine-induced death, ATP luminescence, 48 h; percent of positive-control rescue, neutral wells zero; 0.8% of 300,000 active;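 active = Every replicate reaches about 75%, or at least half do and their mean reaches it too, limit read from the data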;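 note: higher means more ATP so stronger rescue from cytokine killing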
Mdm2 MdmX conf = confirmation of human Mdm2/MdmX interaction inhibitors | shares compounds with Mdm2 MdmX PPI | Mdm2-MdmX binding, luminescent assay | inhibition, % at 8 µM | 55% of 10,000 active | AID 489028; in the data active = inhibition above about 40%
FLuc counter = inhibits full-length luciferase, flagging false Mdm2/MdmX hits; shares compounds with Mdm2 MdmX PPI; SaOS-2 full-length luciferase counterscreen, luminescence; inhibition, % at 8 µM; 77% of 6,200 active; AID 504607;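 active = mean inhibition at 8 µM reaching about 37%, which flags the compound as non-specific, limit read from the data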;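 note: p53-null SaOS-2 cells with luciferase driven by a doxycycline-inducible promoter; compound on cells about two nights before reading with doxycycline added after day one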
Each line names hits and unclear results; the compound was inactive in the other large screens (follow-up assays come after a bar, where shown).

COCCN1C(=O)C(=O)/C(=C(/O)c2ccc(S(=O)(=O)N3CCCCC3)cc2)C1c1ccc(OC)cc1 (configuration not stated)	none
CCOc1ccc2nc(N(CCN(C)C)C(=O)c3ccc4c(c3)CCCC4)sc2c1	none
O=C(COc1ccc(Cl)cc1Cl)N1CCCN(C(=O)COc2ccc(Cl)cc2Cl)CC1	Calb FLC 92.5, Mdm2 MdmX PPI 58.7 | Mdm2 MdmX conf inactive
COc1ccc(OC)c(NC(=O)COC(=O)c2c3c(nc4ccccc24)CCCC3)c1	Mdm2 MdmX PPI 85 | Mdm2 MdmX conf 63 | FLuc counter 57
CCCCOc1ccc(-c2c(C#N)c(N)nc(SCC(N)=O)c2C#N)cc1	Mdm2 MdmX PPI 55 | Mdm2 MdmX conf inactive
COc1cccc(N(C(=O)Cn2nnc(-c3ccc(Cl)cc3)n2)C(C(=O)NCC2CCCO2)c2ccc(C)cc2)c1 (configuration not stated)	Mdm2 MdmX PPI 56 | Mdm2 MdmX conf inactive
COc1ccccc1NNC(=O)c1cc(C(C)(C)C)nn1Cc1ccccc1	none
CCCCCCSc1ccc([C@H]2N[C@@](CC(C)C)(C(=O)OC)[C@H]3C(=O)N(C)C(=O)[C@@H]23)cc1OC	Mdm2 MdmX PPI 56 | Mdm2 MdmX conf inactive
COc1cc(C(=O)Nc2ccc(-c3nc4cc(C)ccc4o3)c(O)c2)cc(OC)c1OC	Mdm2 MdmX PPI 74 | Mdm2 MdmX conf 52 | FLuc counter 41
CCOC(=O)N1CCN(S(=O)(=O)c2ccc(C(=O)Nc3nc4c(s3)CC(C)CC4)cc2)CC1 (configuration not stated)	Mdm2 MdmX PPI 78 | Mdm2 MdmX conf inactive
Cc1ccnc(NC(=O)Cc2ccc([N+](=O)[O-])cc2)c1	none (no result: CSC inhib)
CN(C)CCCN(C(=O)c1ccc(C(=O)c2ccccc2)cc1)c1nc2ccc(F)cc2s1	none
Oc1cc(Nc2ccccc2)cc2cccnc12	Mdm2 MdmX PPI 67 (no result: Calb FLC, CSC inhib) | Mdm2 MdmX conf inactive
CCOc1ccc(-c2cc(C(=O)NCCCn3ccnc3)c3ccccc3n2)cc1	none
COc1cc(C2NC(=O)NC(C)=C2C(C)=O)ccc1O (configuration not stated)	none
COc1ccc(/C=N/n2cnc3c([nH]c4ccc(F)cc43)c2=O)cc1CSc1ccccn1	Mdm2 MdmX PPI 94.4 | Mdm2 MdmX conf inactive
CN[C@H]1CC[C@@H](c2ccc(Cl)c(Cl)c2)c2ccccc21	Mdm2 MdmX PPI 69 (no result: MPTP block, CSC inhib, Beta cell apopt) | Mdm2 MdmX conf inactive
O=C(CN(C(=O)C1CSC(=O)C1)c1ccc(F)cc1)NCc1ccc2c(c1)OCO2 (configuration not stated)	none
Cc1ccc(CNC(=O)c2ccc3c(c2)NC(=O)CS3)cc1	none
O=C(Nc1ccc(NC(=O)c2ccc([N+](=O)[O-])o2)cc1Cl)c1ccco1	none
CC(=O)N1CCN(c2ccc(S(=O)(=O)NCCN(C(C)C)C(C)C)cc2[N+](=O)[O-])CC1	none
COC(=O)c1cc(S(=O)(=O)NCC2CCN(CCc3ccc(OC)cc3)CC2)cn1C	none
COc1cnc(-c2ccccn2)nc1Oc1ccc(Cl)c2ccccc12	Mdm2 MdmX PPI 52.4, Beta cell apopt 97.4 | Mdm2 MdmX conf inactive
CC(C)N1CC(O)=C(c2nc3ccccc3[nH]2)C1=N	none
COc1cccc(C2NC(=S)NC(C)=C2C(=O)c2ccccc2)c1OC (configuration not stated)	Mdm2 MdmX PPI 51 | Mdm2 MdmX conf 49 | FLuc counter 78
CC(=O)Nc1ccc2c(c1)n(C)c(=O)n2C	Mdm2 MdmX PPI 65.6 | Mdm2 MdmX conf inactive
COC(=O)C[C@@H]1C[C@@H]2c3cc(NC(=O)NC4CCCCC4)ccc3O[C@@H]2[C@H](CO)O1	none (no result: Calb FLC, Mdm2 MdmX PPI, CSC inhib, Beta cell apopt)
Cc1ccc(NC(=O)Cc2ccc(Cl)cc2)nc1	none
Cc1cccc(C)c1NC(=O)CSc1nc(C)c(CC(=O)c2ccc(Br)cc2)c(C)c1C#N	Mdm2 MdmX PPI 85 | Mdm2 MdmX conf 63 | FLuc counter 96
C=C1C(=O)[C@@]23[C@H](O)C[C@@H]4C(C)(C)CC[C@H](O)[C@]4(C)[C@@H]2C[C@H](O)[C@@H]1[C@H]3O	Mdm2 MdmX PPI 83 | Mdm2 MdmX conf inactive
CCOc1ccc(N/C(N)=N/c2nc(CSc3nnc(C)s3)cc(=O)[nH]2)cc1	Mdm2 MdmX PPI 67, CSC inhib inconclusive | Mdm2 MdmX conf 56 | FLuc counter 81
O=C(CSc1ncnc2nc[nH]c12)c1ccccc1	none
Cc1ccc(NC(=O)COC(=O)c2ccc3ncsc3c2)c(C)c1	none (no result: Calb FLC, Mdm2 MdmX PPI, CSC inhib, Beta cell apopt)
O=C(/C=C/c1ccc([N+](=O)[O-])cc1)c1ccccc(=O)c1O	none (no result: Calb FLC, Mdm2 MdmX PPI, CSC inhib, Beta cell apopt)
COc1ccc(-c2cc(C(F)(F)F)c(C#N)c(SCC(=O)Nc3nc(C)co3)n2)cc1	Mdm2 MdmX PPI 61.6 (no result: CSC inhib) | Mdm2 MdmX conf inactive
O=C(/C=C/c1cn(-c2ccccc2)nc1-c1ccccc1)Nc1ccc(C(=O)O)cc1	none
COc1cc(NS(C)(=O)=O)ccc1Nc1c2ccccc2nc2ccccc12	Mdm2 MdmX PPI 89, CSC inhib 102 (no result: Calb FLC) | Mdm2 MdmX conf 73 | FLuc counter 59
COc1ccccc1C(=O)NNC(=O)CCCN1C(=O)/C(=C/c2cccs2)SC1=S	Mdm2 MdmX PPI 72 | Mdm2 MdmX conf 77 | FLuc counter 63
NS(=O)(=O)c1ccc(NC(=O)/C=C/c2cn(-c3ccccc3)nc2-c2cccc(Cl)c2)cc1	Mdm2 MdmX PPI 50 | Mdm2 MdmX conf inactive
CCCCN(CCCC)CCCN1CC(=O)N2[C@@H](Cc3c([nH]c4ccccc34)C2(C)C)C1=O	none
O=C(COc1ccc(S(=O)(=O)N2CCOCC2)cc1)NCc1ccccn1	none
COc1ccc(OC)c(C(=O)c2ccc(C(=O)Nc3ccc(NC(C)=O)cc3)cc2)c1	Mdm2 MdmX PPI 74.5 | Mdm2 MdmX conf inactive
COc1ccc(N(Cc2ccccc2)S(=O)(=O)c2cccc(C(=O)Nc3ccccn3)c2)cc1	Mdm2 MdmX PPI 57.2 (no result: Calb FLC, CSC inhib) | Mdm2 MdmX conf inactive
COC(=O)c1cc(C(=O)N2CCN(c3ccccc3OC)CC2)cc([N+](=O)[O-])c1	Mdm2 MdmX PPI 51.9 | Mdm2 MdmX conf 55.6 | FLuc counter 59.5
CCn1c(=S)[nH]c2cc(S(=O)(=O)N3CCCCC3)ccc21	Mdm2 MdmX PPI 81.9 | Mdm2 MdmX conf 49.5 | FLuc counter 84.4
CC1CCC(NC(=O)CCNS(=O)(=O)c2ccc3c(c2)CCC(=O)N3)CC1 (configuration not stated)	none
Cc1cnc(NC(=O)CCCc2nc3ccccc3s2)s1	Mdm2 MdmX PPI 89.8 | Mdm2 MdmX conf 59.1 | FLuc counter 54.0
CC(=O)NCC(=O)OCc1ccc([N+](=O)[O-])cc1	none
COC(=O)C[C@@H]1OC[C@H](C(C)C)N1S(=O)(=O)c1ccc(C)cc1	none (no result: Calb FLC, Mdm2 MdmX PPI, CSC inhib, Beta cell apopt)
N/C(CCS(=O)(=O)c1ccc(Cl)cc1)=N\OC(=O)c1ccccc1C(F)(F)F	Mdm2 MdmX PPI 94 (no result: Beta cell apopt) | Mdm2 MdmX conf 93 | FLuc counter inactive
COC(=O)c1nn(-c2ccccc2)c(Cl)c1/C=N/OCc1ccc(Cl)cc1Cl	Mdm2 MdmX PPI 57.7 | Mdm2 MdmX conf inactive
